Only a selection was taken, and hits are over-represented in it overall.
FXIa mix inh: FXIa protease inhibitors in compound pools, primary screen, biochemical, 10-compound mixtures | Coagulation factor XI (Homo sapiens), P03951 | purified FXIa, fluorogenic substrate, pooled mixtures | inhibition, % at 5 µM | hit rate 0.19% among 62,000;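 also: each value is inhibition by a whole ten-compound pool holding the compound; 0% = enzyme with no mixture and 100% = wells lacking enzyme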
Calb biofilm kill: clotrimazole potentiators killing Candida biofilms, primary screen, with clotrimazole, Alamar Blue | hit rate 0.14% among 85,000 | inhibition, % at 6 µM | C. albicans biofilm + clotrimazole;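 active = inhibition above 20%; inactive = inhibition below 20%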;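 also: preformed 24 hr biofilms exposed to compound for 48 hr; 0% = biofilm without compound and 100% = blank killed by clotrimazole plus chlorhexidine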
TNAP act DEA: human TNAP enzyme activators, primary screen, biochemical, luminescent, intermediate phosphate acceptor level; activation factor at 20 µM; 64,000 tested, under 10 active; Alkaline phosphatase, tissue-nonspecific isozyme (Homo sapiens), P05186; AID 813, 2007; purified TNAP, CDP-star luminescence, 100 mM DEA, 30 min; stronger effect = higher value; scale: 0 levamisole-inhibited, 1 vehicle-only enzyme;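 active = activation factor of at least 2 at 20 µM, relative to controls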
D1 allo mod: D1 CRE-luciferase signal change, two-sided – cell-based, HEK293 D1, dopamine EC30, D1 allosteric modulator project, primary screen; D(1A) dopamine receptor (Homo sapiens), P21728; dopamine EC30 potentiation; actives deviate in either direction; B-score at 10 µM; hit rate 5.9% among 58,000; AID 641, 2007;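 active = luminescence count or its row- and column-corrected plate score outside the 99.7% band of the plate's sample wells, on either side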
HePTP inh: inhibitors of human HePTP phosphatase, primary screen, biochemical, absorbance, leukemia target; AID 521, 2006; inhibition, % at 20 µM; Tyrosine-protein phosphatase non-receptor type 7 (Homo sapiens), P35236; recombinant HePTP phosphatase activity, OD absorbance; hit rate 0.64% among 110,000; in the data active = inhibition above about 50%;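 also: plate controls were vehicle for no effect and reference inhibitor for full effect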
Target sequence (P35236 whole entry, looked up): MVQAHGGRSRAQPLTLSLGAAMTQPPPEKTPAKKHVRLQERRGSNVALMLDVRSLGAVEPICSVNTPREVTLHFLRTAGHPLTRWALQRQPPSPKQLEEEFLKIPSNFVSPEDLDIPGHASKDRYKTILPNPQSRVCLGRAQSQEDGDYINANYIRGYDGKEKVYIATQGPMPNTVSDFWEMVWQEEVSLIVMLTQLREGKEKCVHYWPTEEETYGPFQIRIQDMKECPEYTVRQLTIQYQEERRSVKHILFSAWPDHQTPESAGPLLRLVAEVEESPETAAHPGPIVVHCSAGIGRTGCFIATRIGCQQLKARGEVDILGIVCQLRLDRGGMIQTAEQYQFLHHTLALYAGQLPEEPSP
FXIIa mix inh: human factor XIIa inhibitors, primary screen, biochemical, pooled compound mixtures, fluorogenic substrate. Coagulation factor XII (Homo sapiens), P00748. purified FXIIa. inhibition, % at 5 µM. hit rate 0.2% among 62,000. AID 684, 2007;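 also: 0% = enzyme without compound and 100% = no enzyme blank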
D1 mod confirm: D1 receptor positive allosteric modulators, retest, confirmation, cell-based, HEK293 D1, CRE-luciferase, duplicate; shares compounds with D1 allo mod; dopamine EC30 potentiation; stronger effect = higher value; luminescence at 10 µM; hit rate 88% among 2,200;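 active = luminescence in either of two replicates above the same-plate mean plus 3 SD of the low-dose dopamine control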
D1 ag no DA: D1 receptor agonism without dopamine, confirmation, mechanism study for D1 allosteric modulator project, cell-based, HEK293 D1, CRE-luciferase, secondary assay 1. shares compounds with D1 allo mod. hit rate 0.8% among 1,900. AID 646, 2007. luminescence at 10 µM. luminescence, no dopamine; stronger effect = higher value; in the data active = luminescence above about 3900
Isoprot counter: isoproterenol response counter-screen activity for D1 modulators | luminescence at 10 µM | HEK293 D1 CRE-luciferase, isoproterenol EC30 counter-screen; stronger effect = higher value | shares compounds with D1 allo mod | AID 647 | hit rate 63% among 2,200;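 active = luminescence in either replicate above plate mean of wells with a partly effective reference agonist dose plus 3 SD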;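 also: isoproterenol raises cAMP through native beta-adrenoceptor Gs so signal bypasses D1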
* = called active by the depositor; / = not tested or not shown. Rule as the data show it, unless noted: active = inhibition above about 20% (passing the limit was not always enough); inactive = the rest.

SMILES	FXIa mix inh	Calb biofilm kill	TNAP act DEA	D1 allo mod	HePTP inh	FXIIa mix inh	D1 mod confirm	D1 ag no DA	Isoprot counter
O=C(CC1SC(=NC2CCCCC2)NC1=O)Nc1ccccc1 (stereo unspecified)	/	/	1	2.6*	6	/	6104*	1644	3148
C=C(C)Cn1c(SCC#N)nc2ccccc2c1=O	10	0	0.9	16*	13	7	15044*	1640	4668*
N#Cc1c(N)nc(SCc2ccncc2)c(C#N)c1-c1cccs1	0	5	0.8	6.5*	13	1	8108*	1716	4352*
COc1ccc(CNc2ccc(S(N)(=O)=O)cc2)c(OC)c1OC	-27	7	0.9	5.3*	4	-16	7284*	1472	3240*
CCc1ccccc1NC(=O)[C@H]1CC=CC[C@H]1C(=O)O	/	/	/	/	-6	/	/	/	/
CC(C)(C)c1ccc(/C=C/C(=O)Nc2ccccc2C(N)=O)cc1	/	/	/	/	-1	/	/	/	/
CSc1ccc(C2Nc3ccccc3-c3cc(C)nn32)cc1 (stereo unspecified)	4	1	0.9	0.94	6	5	/	/	/
O=C(O)/C=C\C(=O)N/N=C/c1ccccc1	/	/	/	/	-8	/	/	/	/
N#CC1=C(N)SC2(CCCCC2)SC1c1ccccc1 (stereo unspecified)	-1	12	0.9	3.2*	8	10	6560*	/	2760*
Cc1nc(-c2ccccc2O)n(S(=O)(=O)N(C)C)n1	5	-3	0.9	5.5*	-2	6	8136*	1504	3412*
CCn1nc(NC(=O)c2ccco2)c2cc3ccccc3nc21	/	10	0.9	14*	3	/	12332*	1428	3396*
Clc1ccccc1-c1nnc2sc(-c3cccs3)nn12	11	1	0.9	11*	5	-12	14324*	1788	4852*
COc1ccc(CCN=CC2=C(O)c3ccccc3C2=O)cc1	/	/	/	/	7	/	/	/	/
CCSc1nc2cc(C(=O)OC)ccc2c(=O)n1CC	/	/	/	10*	/	/	13500*	2048	3628*
CCOC(=O)c1ccc(N2C(=O)C(O)=C(C(C)=O)C2c2ccc(O)c(OC)c2)cc1 (stereo unspecified)	6	5	0.9	2.5*	6	11	5200	1280	2220
COc1ccc(CN2CCN(C(=O)c3cccs3)CC2)cc1OC	/	/	/	/	2	/	/	/	/
COc1ccc(CCNS(=O)(=O)c2cccc(F)c2)cc1OC	4	7	0.9	8.1*	6	-14	11924*	/	3032*
COc1ccc(-c2cc(C(=O)NCc3cccnc3)no2)cc1OC	-1	/	1	4.2*	-3	13	9080*	/	2768
COCCCNS(=O)(=O)c1ccccc1	3	5	0.8	-0.9	3	4	/	/	/
COc1nc(-c2ccncc2)nc2ccccc12	/	8	/	/	/	/	/	/	/
O=C(Nc1cccc(Br)c1)c1ccc([N+](=O)[O-])cc1Cl	/	/	/	/	-12	/	/	/	/
CCOc1ccc(CC(=O)Nc2c(C(N)=O)oc3ccccc23)cc1OCC	3	/	0.9	4.5*	12	6	7352*	1544	3564
Nc1nc(OCC(F)(F)F)cc(Oc2ccccc2F)n1	/	7	0.9	8.7*	9	/	14824*	1612	3436*
Nc1nonc1-n1nnc(C(=O)c2ccccc2)c1-c1ccccc1	-1	5	0.9	4.3*	-11	2	9084*	1920	2912
CCOc1ccc(C(=O)N2CCc3ccccc3C2)cc1OCC	/	/	/	/	-7	/	/	/	/
SMILES	FXIa mix inh	Calb biofilm kill	TNAP act DEA	D1 allo mod	HePTP inh	FXIIa mix inh	D1 mod confirm	D1 ag no DA	Isoprot counter
Cc1cnc(N)c2c(=O)oc3ccccc3c12	5	6	0.9	9.8*	5	7	17776*	/	5024*
C1CCC(c2nn3c(-c4n[nH]c5c4CCC5)nnc3s2)CC1	3	-3	1.8	6.3*	8	4	15420*	1752	2504
Cn1c(=O)c2c(SCc3ccccc3)nc(-c3ccco3)nc2n(C)c1=O	-5	9	0.9	3.3*	11	12	12880*	1832	3356
CCOc1nc(Nc2ccc(OC)c(Cl)c2)nc(N2CCN(c3ccc(OC)cc3)CC2)n1	/	6	/	/	/	/	/	/	/
CC(=O)Nc1ccc(Oc2cc(C#N)c(C#N)cc2N2CCCCCC2)cc1	5	3	0.9	4.9*	5	-12	8364*	1744	3860*
Nc1nc(SCC(=O)OCc2ccccc2)[nH]c(=O)c1NC(=O)c1ccco1	4	4	1	3.2*	1	-12	6284*	1856	2640
Cc1ccc(N2C(=O)C3C4C=CC(C5CC45)C3C2=O)cc1C (stereo unspecified)	/	/	/	/	6	/	/	/	/
CC1=Nc2cc(-c3cccc(Br)c3)nn2C(=O)C1	/	/	/	/	-1	/	/	/	/
Brc1ccc(-c2nn3c(-c4ccco4)nnc3s2)o1	6	2	0.9	4.1*	12	0	10612*	1476	3108*
COc1ccc(C(=O)Nc2sc3c(c2C(=O)Nc2cccc4ccccc24)CCCC3)cc1OC	/	/	/	/	-5	/	/	/	/
N#Cc1cc2c(nc1SCc1ccccc1)CCCCC2	/	7	/	/	/	/	/	/	/
O=S(=O)(Nc1ccc2c(c1)OCO2)c1ccccc1	/	6	/	/	-6	/	/	/	/
CCSc1nnc2c(n1)OC1(CCCC1)Nc1ccccc1-2	8	2	0.9	6.6*	13	0	15136*	1636	3568*
